Reference: the supplement of paper PMC12819154, “High-throughput peptide-centric local stability assay extends protein–ligand identification to membrane proteins, tissues and bacteria” (Nature Structural & Molecular Biology, 2025)

Compound: Nc1ncnc2c1ncn2[C@@H]1O[C@H](COP(=O)(O)OP(=O)(O)OP(=O)(O)O)[C@@H](O)[C@H]1O [adenosine 5'-triphosphate]
Test: log2 fold change of tryptic peptide abundance, ligand vs vehicle (limited proteolysis) (log2 ratio); higher = more trypsin-susceptible (destabilized)
Conditions: ligand concentration: 5 mM; sample: E. coli desalted lysate; replicate design: treated before aliquoting
Protocol: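 HT-PELSA: desalted E. coli K-12 BW25113 lysate (with 12 mM MgCl2) incubated with 5 mM ATP (pH 7) or water for 30 min at 25 C, then a 4 min trypsin pulse at 22 C. Peptides were quantified by DIA-MS (4 replicates). Value is the peptide log2 fold change (treated/control); negative = stabilized. Scale: negative = ligand-stabilized region.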
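Further: lysate desalted by size exclusion to strip endogenous ATP, peptide intensities built from DIA-NN precursor signals, and peptides missing any value discarded before comparison.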

Target | log2 fold change
UniProt P10907 (peptide sequence: ILELDGLLK, peptide start residue: 121) | -0.369
UniProt P33030 (peptide sequence: TTPESEQALQR, peptide start residue: 157) | -0.316
UniProt Q46800 (peptide sequence: LAFGVAAPTPIR, peptide start residue: 215) | 0.403
UniProt P0AFU4 (peptide sequence: LMTASWPGNVR, peptide start residue: 344) | -1.31
UniProt P21645 (peptide sequence: KTAALVMNIDDMSKR, peptide start residue: 315) | -0.565
UniProt P77783 (peptide sequence: MNHPDRLK, peptide start residue: 109) | -0.483
UniProt P23839 (peptide sequence: YLETYFRLPEQFR, peptide start residue: 31) | 0.91
UniProt P00960 (peptide sequence: AVAEAYYASREALGFPMCNKDK, peptide start residue: 282) | 0.93
UniProt P0DPP7 (peptide sequence: NKYLNSTR, peptide start residue: 41) | 0.633
UniProt P00550 (peptide sequence: GASPLSAGDVTNDLSHVRK, peptide start residue: 361) | 0.413
UniProt P00959 (peptide sequence: HTIMVANLAPRK, peptide start residue: 630) | -0.728
UniProt P37344 (peptide sequence: ETLLNYR, peptide start residue: 215) | -1.98
UniProt Q46919 (peptide sequence: MHDLLDNK, peptide start residue: 59) | 0.557
UniProt P76550 (peptide sequence: PISNGAFYR, peptide start residue: 210) | -0.83
UniProt P21420 (peptide sequence: HYFSSNDADDGDTTYAR, peptide start residue: 44) | -0.336
UniProt P15031 (peptide sequence: TVFSVEAEIHPEPVSGRPMCLMR, peptide start residue: 233) | 1.33
UniProt P77795 (peptide sequence: IEQVDSPR, peptide start residue: 213) | -0.95
UniProt P75736 (peptide sequence: SFVDGEWR, peptide start residue: 165) | -1.28
UniProt P26365 (peptide sequence: SATGASVWVLSNR, peptide start residue: 277) | -0.606

Target | log2 fold change
UniProt P39180 (peptide sequence: NLNGQNGTISLR, peptide start residue: 603) | 0.735
UniProt P77485 (peptide sequence: GTVAVTSDAR, peptide start residue: 461) | -0.644
UniProt P22106 (peptide sequence: QALEDSVK, peptide start residue: 214) | -0.816
UniProt P42632 (peptide sequence: IKALPTYR, peptide start residue: 593) | 0.596
UniProt P31142 (peptide sequence: GHIPGALNVPWTELVR, peptide start residue: 194) | -0.763
UniProt P45955 (peptide sequence: AVYQQVISKYPGTDGAK, peptide start residue: 238) | 0.687
UniProt P00509 (peptide sequence: VWVSNPSWPNHK, peptide start residue: 123) | -1.24
UniProt P37624 (peptide sequence: LFHIPEAEIPAR, peptide start residue: 376) | -1.74
UniProt P52073 (peptide sequence: LEGGEGSVK, peptide start residue: 217) | -0.566
UniProt P76419 (peptide sequence: GGDCAPTREELLLAHK, peptide start residue: 304) | -1.82
UniProt P76556 (peptide sequence: IAFVGSVGAGK, peptide start residue: 4) | -0.693
UniProt P45568 (peptide sequence: ESLVTCGR, peptide start residue: 126) | 0.779
UniProt P26646 (peptide sequence: ESTHEYLK, peptide start residue: 181) | 0.217
UniProt P76403 (peptide sequence: SFYYCARTAQVYRK, peptide start residue: 294) | -0.632
UniProt P04994 (peptide sequence: TGAALHDILHVLK, peptide start residue: 149) | 0.643
UniProt P08142 (peptide sequence: KRFTGAEFIVHFLEQQGIK, peptide start residue: 11) | 1.49
UniProt P75829 (peptide sequence: EIAEIASK, peptide start residue: 298) | -0.281
UniProt P76014 (peptide sequence: EIGDADHGLNMNR, peptide start residue: 32) | -2.08
